# Measurements from PubChem BioAssay.
# A number with no mark means an inactive call. The source made the active and inactive calls.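 The calls were made as follows, unless noted: active = mean inhibition above 46.68%, the untreated control wells mean plus 3 SD; inactive = the rest.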
# Tests used:
# [1] = biological target: Nuclear receptor coactivator 1 (Homo sapiens) (UniProt Q15788); assay: NCOA1 GAL4-fusion reporter inhibition – cell-based, luminescence, quadruplicate, confirmation (AID 588820); conditions: HEK293 GAL4-SRC1 luciferase reporter, at 3.6 µM, stronger effect = higher value;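 also: 0% = DMSO wells and 100% = gossypol 36 µM treated wells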
# [2] = repression of VP16-driven luciferase reporter – cell-based, luminescence, high throughput, counter-screen for SRC1 inhibitor project (AID 588824; in the data active = inhibition above about 25%); conditions: cell-based VP16 transactivation luciferase luminescence; at 3.6 µM; stronger effect = higher value
# [3] = biological target: Nuclear receptor coactivator 3 (Homo sapiens) (UniProt Q9Y6Q9); assay: NCOA3 GAL4-fusion reporter inhibition – cell-based, luminescence, quadruplicate, confirmation (AID 588792;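 active = mean inhibition over 43.08%, the solvent-only control mean plus 3 SD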;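 also: 0% = DMSO treated cells and 100% = gossypol at 36 µM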); conditions: HEK293 GAL4-SRC3 luciferase reporter, at 3.6 µM, stronger effect = higher value
# [4] = test system: transactivating tegument protein VP16 (Human herpesvirus 1), Gal4-VP16 luciferase reporter; assay: repression of VP16-driven luciferase reporter – cell-based, luminescence, high throughput, counter-screen for SRC3 inhibitor project (AID 588794; in the data active = inhibition above about 30%); conditions: mammalian cells, at 3.6 µM, stronger effect = higher value
# [5] = StAR promoter reporter inhibitors, counter-screen for LRH-1 inverse agonist project, cell-based, luminescence, high throughput (AID 651611; in the data active = inhibition above about 28%); conditions: StAR promoter luciferase reporter counterscreen, at 3.6 µM, stronger effect = higher value
# [6] = biological target: Nuclear receptor subfamily 5 group A member 2 (Homo sapiens) (UniProt O00482); assay: NR5A2 activity suppression in reporter cells – cell-based, luminescence, confirmation (AID 651613; in the data active = inhibition above about 42%;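 also: HEK293T cells co-transfected with LRH-1 and StAR promoter luciferase reporter; 0% = vehicle wells and 100% = parental cells lacking receptor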); conditions: cell-based LRH-1 luciferase reporter, inverse agonism; at 3.6 µM; stronger effect = higher value
# [7] = biological target: Steroidogenic factor 1 (Homo sapiens) (UniProt Q13285); assay: inverse agonism at SF1 nuclear receptor – cell-based, luminescence, high throughput, counter-screen for LRH-1 inverse agonist project (AID 651614; in the data active = inhibition above about 44%;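 also: cells cotransfected with StAR promoter reporter and SF1 expression vector; 0% = vehicle on cells with receptor and 100% = vehicle on cells lacking receptor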); conditions: cell-based SF1 luciferase reporter, at 3.6 µM, stronger effect = higher value
# [8] = compounds suppressing VP16-driven luciferase signal – cell-based, luminescence, high throughput, counter-screen for LRH-1 inverse agonist project (AID 651615; in the data active = inhibition above about 33%); conditions: Gal4-VP16 luciferase reporter cells, at 3.6 µM, stronger effect = higher value
# [9] = test system: transactivating tegument protein VP16 (Human herpesvirus 1); assay: compounds suppressing VP16-driven luciferase signal – cell-based, luminescence, single concentration, counter-screen for SRC2 inhibitor project (AID 652007; in the data active = inhibition above about 36%); conditions: cell-based VP16 transactivation luciferase reporter, at 8.9 µM, stronger effect = higher value
# [10] = biological target: Nuclear receptor coactivator 2 (Homo sapiens) (UniProt Q15596); assay: inhibition of GAL4-SRC2 driven luciferase expression – cell-based, luminescence, HEK293, triplicate, confirmation (AID 652008;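 active = mean inhibition above 46.5%, the solvent-only control mean plus 3 SD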;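 also: 0% = DMSO-treated cells and 100% = Gossypol at 36 µM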); conditions: HEK293 GAL4-SRC2 luciferase reporter, at 8.9 µM, stronger effect = higher value
# Nuclear receptor coactivator 2 (Homo sapiens), sequence (Q15596 whole entry, looked up, the tested form may be a part): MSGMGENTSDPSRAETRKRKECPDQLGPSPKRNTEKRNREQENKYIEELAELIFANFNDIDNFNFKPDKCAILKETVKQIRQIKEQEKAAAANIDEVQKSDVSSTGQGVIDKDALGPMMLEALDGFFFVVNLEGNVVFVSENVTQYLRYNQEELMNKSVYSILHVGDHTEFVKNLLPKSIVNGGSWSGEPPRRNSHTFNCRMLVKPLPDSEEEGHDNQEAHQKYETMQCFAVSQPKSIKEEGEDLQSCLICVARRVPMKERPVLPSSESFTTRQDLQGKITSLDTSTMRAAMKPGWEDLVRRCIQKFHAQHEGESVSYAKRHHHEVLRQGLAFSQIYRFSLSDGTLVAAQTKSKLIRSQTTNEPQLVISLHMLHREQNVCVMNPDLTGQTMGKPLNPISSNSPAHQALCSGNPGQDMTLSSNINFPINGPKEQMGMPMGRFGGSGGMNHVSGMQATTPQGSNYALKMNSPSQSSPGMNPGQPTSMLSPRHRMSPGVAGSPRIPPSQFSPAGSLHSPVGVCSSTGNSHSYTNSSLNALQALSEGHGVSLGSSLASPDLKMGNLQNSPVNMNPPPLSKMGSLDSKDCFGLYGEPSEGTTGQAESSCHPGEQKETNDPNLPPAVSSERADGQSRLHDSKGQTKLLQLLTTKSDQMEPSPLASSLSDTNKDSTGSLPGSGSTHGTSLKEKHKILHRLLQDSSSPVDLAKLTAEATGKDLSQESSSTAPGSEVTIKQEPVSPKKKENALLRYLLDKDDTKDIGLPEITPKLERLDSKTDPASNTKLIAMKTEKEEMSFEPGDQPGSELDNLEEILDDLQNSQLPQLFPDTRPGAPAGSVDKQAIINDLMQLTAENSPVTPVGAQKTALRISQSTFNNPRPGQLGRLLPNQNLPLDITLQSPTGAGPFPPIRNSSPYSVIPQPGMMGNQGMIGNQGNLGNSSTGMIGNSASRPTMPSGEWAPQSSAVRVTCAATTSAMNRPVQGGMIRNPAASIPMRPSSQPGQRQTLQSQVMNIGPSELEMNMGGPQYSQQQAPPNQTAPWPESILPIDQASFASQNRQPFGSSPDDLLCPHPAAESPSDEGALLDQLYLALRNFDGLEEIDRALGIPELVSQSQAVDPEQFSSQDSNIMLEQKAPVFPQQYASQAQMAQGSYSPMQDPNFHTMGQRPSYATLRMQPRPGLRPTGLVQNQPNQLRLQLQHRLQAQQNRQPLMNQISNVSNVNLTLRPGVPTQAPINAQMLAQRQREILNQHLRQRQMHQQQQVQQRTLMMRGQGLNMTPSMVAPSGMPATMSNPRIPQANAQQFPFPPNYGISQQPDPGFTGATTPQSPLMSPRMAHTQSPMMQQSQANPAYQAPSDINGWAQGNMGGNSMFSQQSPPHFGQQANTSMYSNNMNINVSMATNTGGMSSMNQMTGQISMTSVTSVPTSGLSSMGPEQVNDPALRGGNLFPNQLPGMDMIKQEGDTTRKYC
# Steroidogenic factor 1 (Homo sapiens), sequence (Q13285 whole entry, looked up, the tested form may be a part): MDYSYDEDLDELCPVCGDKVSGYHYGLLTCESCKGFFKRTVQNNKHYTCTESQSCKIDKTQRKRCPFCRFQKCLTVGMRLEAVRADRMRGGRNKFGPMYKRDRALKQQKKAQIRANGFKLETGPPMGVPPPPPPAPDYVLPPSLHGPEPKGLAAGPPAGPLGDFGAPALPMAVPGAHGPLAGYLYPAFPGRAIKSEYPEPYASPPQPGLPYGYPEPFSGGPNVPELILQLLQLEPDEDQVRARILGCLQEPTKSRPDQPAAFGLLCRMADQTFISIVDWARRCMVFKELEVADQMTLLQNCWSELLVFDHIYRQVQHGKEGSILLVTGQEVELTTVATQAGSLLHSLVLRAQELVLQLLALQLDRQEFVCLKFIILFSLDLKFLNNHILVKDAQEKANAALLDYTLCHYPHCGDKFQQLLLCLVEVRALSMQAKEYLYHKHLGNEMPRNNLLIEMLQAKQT
# Nuclear receptor coactivator 1 (Homo sapiens), sequence (Q15788 whole entry, looked up, the tested form may be a part): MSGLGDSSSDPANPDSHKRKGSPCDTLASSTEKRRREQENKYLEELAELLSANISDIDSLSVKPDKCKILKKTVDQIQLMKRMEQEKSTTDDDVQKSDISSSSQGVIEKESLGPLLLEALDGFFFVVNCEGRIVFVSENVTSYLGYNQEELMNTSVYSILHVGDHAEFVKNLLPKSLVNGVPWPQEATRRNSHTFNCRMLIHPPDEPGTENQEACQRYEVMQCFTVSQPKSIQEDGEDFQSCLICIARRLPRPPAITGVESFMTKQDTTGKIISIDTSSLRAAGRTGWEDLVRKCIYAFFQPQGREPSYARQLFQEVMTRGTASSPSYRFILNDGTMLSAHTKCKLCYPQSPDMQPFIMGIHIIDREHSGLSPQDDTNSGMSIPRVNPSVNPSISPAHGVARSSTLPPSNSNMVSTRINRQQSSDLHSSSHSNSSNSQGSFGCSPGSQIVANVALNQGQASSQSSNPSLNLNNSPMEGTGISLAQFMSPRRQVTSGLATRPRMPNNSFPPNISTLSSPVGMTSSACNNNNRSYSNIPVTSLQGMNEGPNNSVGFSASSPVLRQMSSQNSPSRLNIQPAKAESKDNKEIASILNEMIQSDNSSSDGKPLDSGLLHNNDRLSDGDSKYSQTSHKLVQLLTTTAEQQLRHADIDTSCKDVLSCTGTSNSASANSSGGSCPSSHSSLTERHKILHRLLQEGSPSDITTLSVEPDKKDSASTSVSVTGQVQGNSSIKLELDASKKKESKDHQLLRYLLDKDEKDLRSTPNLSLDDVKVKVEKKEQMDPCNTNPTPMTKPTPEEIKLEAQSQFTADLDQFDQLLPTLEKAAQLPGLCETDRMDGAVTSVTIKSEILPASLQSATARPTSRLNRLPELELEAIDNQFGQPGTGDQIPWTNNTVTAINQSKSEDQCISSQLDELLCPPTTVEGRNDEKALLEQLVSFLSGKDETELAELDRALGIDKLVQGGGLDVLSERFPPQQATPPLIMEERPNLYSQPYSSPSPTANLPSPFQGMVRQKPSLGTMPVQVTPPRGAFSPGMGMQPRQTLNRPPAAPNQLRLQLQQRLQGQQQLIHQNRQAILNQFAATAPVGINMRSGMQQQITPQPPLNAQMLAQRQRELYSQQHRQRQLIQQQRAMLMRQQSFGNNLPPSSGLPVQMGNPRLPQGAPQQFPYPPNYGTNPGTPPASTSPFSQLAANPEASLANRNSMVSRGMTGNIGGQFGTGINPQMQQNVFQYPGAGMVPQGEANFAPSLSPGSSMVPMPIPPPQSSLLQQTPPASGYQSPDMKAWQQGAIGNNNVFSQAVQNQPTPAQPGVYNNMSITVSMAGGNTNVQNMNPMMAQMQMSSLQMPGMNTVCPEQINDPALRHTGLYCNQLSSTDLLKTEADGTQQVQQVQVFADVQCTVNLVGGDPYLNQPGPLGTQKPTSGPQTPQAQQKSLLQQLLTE
# Nuclear receptor subfamily 5 group A member 2 (Homo sapiens), sequence (O00482 whole entry, looked up): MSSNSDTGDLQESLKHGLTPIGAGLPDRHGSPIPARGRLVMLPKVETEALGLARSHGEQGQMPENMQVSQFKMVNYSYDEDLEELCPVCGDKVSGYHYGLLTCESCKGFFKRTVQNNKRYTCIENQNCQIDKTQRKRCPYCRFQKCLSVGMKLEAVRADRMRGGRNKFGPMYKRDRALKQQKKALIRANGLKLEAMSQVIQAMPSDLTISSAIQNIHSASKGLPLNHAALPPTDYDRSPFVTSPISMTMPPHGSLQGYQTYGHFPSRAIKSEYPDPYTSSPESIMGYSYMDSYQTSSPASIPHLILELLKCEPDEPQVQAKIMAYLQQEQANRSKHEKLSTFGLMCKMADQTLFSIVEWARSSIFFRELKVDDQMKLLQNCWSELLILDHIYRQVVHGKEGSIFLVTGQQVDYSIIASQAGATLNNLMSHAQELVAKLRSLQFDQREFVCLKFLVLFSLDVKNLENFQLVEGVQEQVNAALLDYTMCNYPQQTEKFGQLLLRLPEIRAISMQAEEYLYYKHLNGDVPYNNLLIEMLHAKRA
smiles,measurement,setting,value
COc1ccc(-n2nnnc2C(CCSC)N2CCC(n3c(=O)[nH]c4ccccc43)CC2)cc1 (stereo not given),inhibition,[1],-13.8%
same,inhibition,[2],-1.55%
CC1CCC/C=C/C2CC(O)CC2C(O)/C=C/C(=O)O1 (stereo not given),inhibition,[3],64.7% (active)
same,inhibition,[4],75% (active)
same,inhibition,[5],78.9% (active)
same,inhibition,[6],86.7% (active)
same,inhibition,[7],80.8% (active)
same,inhibition,[8],74.8% (active)
CCC(c1nnnn1-c1ccc2c(c1)OCCO2)N1CCC(n2c(=O)[nH]c3ccccc32)CC1 (stereo not given),inhibition,[1],-22%
same,inhibition,[2],9.85%
CC(=NNC(=S)N1CC2CCC(CC2)C1)c1nccs1,inhibition,[1],62.2% (active)
same,inhibition,[2],74.4% (active)
CCN(CC)C(=O)c1ccc(NC(=O)c2ccc(-n3cncn3)c([N+](=O)[O-])c2)cc1,inhibition,[1],-2.4%
same,inhibition,[2],5.45%
COc1ccc(CN2Cc3cnnn3-c3ccccc3C2C#N)cc1 (stereo not given),inhibition,[3],62.8% (active)
same,inhibition,[4],56.2% (active)
same,inhibition,[9],51.6% (active)
same,inhibition,[10],49.8% (active)
CC(C)CNc1c2c(nc3ccccc13)CCC2,inhibition,[1],7.81%
same,inhibition,[2],17.3%
CNC(=O)c1cccn(Cc2ccc(C(F)(F)F)cc2)c1=O,inhibition,[3],30.3%
same,inhibition,[4],-34.3%
same,inhibition,[5],47.7% (active)
same,inhibition,[6],65.9% (active)
same,inhibition,[7],54.3% (active)
same,inhibition,[8],-78.8%
COC(=O)C[C@]1(C(=O)OC)CN(C#N)N(c2ccc(Cl)cc2)C12c1ccccc1-c1ccccc12,inhibition,[3],17.7%
same,inhibition,[4],63.2% (active)
same,inhibition,[5],34.7% (active)
same,inhibition,[6],61.1% (active)
same,inhibition,[7],58.2% (active)
same,inhibition,[8],69.2% (active)
COC(=O)C1=C(c2ccc(-c3ccccc3)c(F)c2)C[C@@H]2CC[C@H]1N2C(=O)N1CCCCC1,inhibition,[3],18.3%
same,inhibition,[4],39% (active)
same,inhibition,[9],19.5%
same,inhibition,[10],35.4%
c1ccc(-c2[nH]c(-c3ccccc3)[n+](CC3CO3)c2-c2ccccc2)cc1 (stereo not given),inhibition,[3],13.4%
same,inhibition,[4],-0.66%
same,inhibition,[9],22.1%
same,inhibition,[10],30.2%
COC(=O)C1=C(c2ccc(-c3ccccc3)c(F)c2)C[C@@H]2CC[C@H]1N2C(=O)NC1CC1,inhibition,[1],15.1%
same,inhibition,[2],25.6% (active)
COc1ccc(-n2nnnc2C(c2cccc(OC)c2OC)N2CCC(n3c(=O)[nH]c4ccccc43)CC2)cc1 (stereo not given),inhibition,[1],-18.7%
same,inhibition,[2],3.33%
CN1CCN(c2cc(N3CCCCCC3)c(F)cc2[N+](=O)[O-])CC1,inhibition,[1],-15.1%
same,inhibition,[2],-7.21%
O=c1[nH]c2ccccc2n1C1CCN(C(c2cc3ccccc3o2)c2nnnn2-c2ccc3c(c2)OCCO3)CC1 (stereo not given),inhibition,[1],-27.1%
same,inhibition,[2],8.97%
CC(=CCOc1ccc2ccc(=O)oc2c1)C1=CC(=O)C(C)(C)O1,inhibition,[1],17.3%
same,inhibition,[2],35.2% (active)
